Measured values: PubChem BioAssay (Tox21)
Values joined by “and” are separate entries in the source; they are usually repeats but may differ in a detail not shown here. Equal values may be shown once. Records with an inconclusive call do not appear. Active and inactive are the calls of the source. Unless noted, calls come from the whole dose curve; as a rule, active = well fitted curve in the direction sought with a large enough effect in the repeat runs; inconclusive = weak or mixed curves; inactive = no such curve, though single readings can be large; an effect the other way counts as inactive or inconclusive.

Legend:
[1] = qHTS assay for small molecule agonists of the p53 signaling pathway (AID 651631; calls by dose curve; note: nearly all actives have a fitted effect of over 15% in size)
In short: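 Testing took place in human colorectal HCT-116 cells with stable p53RE-driven beta-lactamase. After 16 h of compound exposure at 37 °C, a FRET substrate was added and fluorescence recorded 2 h later.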

[2] = qHTS assay for small molecules that induce genotoxicity in human embryonic kidney cells expressing luciferase-tagged ATAD5 - cell viability (AID 651634; calls by dose curve; note: nearly all actives have a fitted effect of over 25% in size)
In short: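 HEK293T cells carrying luciferase-tagged ATAD5, 2,000 cells/well, exposed to compound for 15.5 hr at 37C. Viability read as live-cell protease activity by CellTiter-Fluor fluorescence after 30 min at 37C.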

[3] = qHTS assay for small molecule disruptors of the mitochondrial membrane potential - cell viability (AID 720634; calls by dose curve;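 note: human HepG2 liver cancer cells; series mostly up to about 83 µM; nearly all actives have a fitted effect of over 20% in size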)
In short: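 HepG2 cells, 2,000 per well, attached overnight, then treated 1 hr at 37 C, 5% CO2. Viability read as ATP by CellTiter-Glo luminescence after 30 min at room temperature. Read in the same wells as the m-MPI membrane-potential dye assay.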

[4] = qHTS assay to test for compound auto fluorescence at 590 nm (red) in HepG2 cells (AID 720674)
In short: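 We screened compounds on adherent HepG2 cells, incubating them for an hour at 37 C in 5% CO2 before reading emission at 590 nm under 540 nm excitation; values reflect equivalence to Rose Bengal sodium fluorescence.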

[5] = qHTS assay to test for compound auto fluorescence at 460 nm (blue) in HEK293 cells (AID 720678)
In short: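 Blue-channel (Ex/Em 405/460 nm) intensity measured in HEK293 cultures after overnight compound exposure at 37C; signal expressed relative to triamterene. Cells plated 2,000 per well in 10% dialyzed FBS medium and allowed 4-5 hr to attach.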

[6] = qHTS assay to test for compound auto fluorescence at 590 nm (red) in HEK293 cells (AID 720679)
In short: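 Red-channel autofluorescence (Ex/Em 540/590 nm; Rose Bengal sodium reference) was measured after overnight 37C, 5% CO2 exposure of attached HEK293 cells, 2,000 per well in medium with 10% dialyzed FBS.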

[7] = qHTS assay to test for compound auto fluorescence at 535 nm (green) in HEK293 cells (AID 720680)
[8] = qHTS assay to test for compound auto fluorescence at 460 nm (blue) in HEK293 cell free culture (AID 720681)
In short: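 Blue fluorescence (Ex 405/Em 460 nm, triamterene-equivalent) was read immediately after pin transfer of compound or DMSO into medium (DMEM, 10% FBS) without cells.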

[9] = qHTS assay to test for compound auto fluorescence at 535 nm (green) in HEK293 cell free culture (AID 720682)
In short: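 DMEM + 10% FBS, cell-free; cpd or DMSO pinned in; Ex485/Em535 read; output as fluorescein-equivalent signal.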

[10] = qHTS assay to test for compound auto fluorescence at 590 nm (red) in HEK293 cell free culture (AID 720683)
In short: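 Red-channel autofluorescence of compounds in culture medium (DMEM, 10% FBS), no cells, measured at 540/590 nm. Rose Bengal sodium is the reference fluorophore for equivalence.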

[11] = qHTS assay to test for compound auto fluorescence at 590 nm (red) in HepG2 cell free culture (AID 720684)
In short: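 Plate contents were MEM with 10% FBS plus test compound or DMSO, no cells. Fluorescence was recorded with 540 nm excitation and 590 nm emission.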

[12] = qHTS assay to test for compound auto fluorescence at 535 nm (green) in HepG2 cell free culture (AID 720686)
[13] = qHTS assay to test for compound auto fluorescence at 460 nm (blue) in HepG2 cells (AID 720687)
In short: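 Blue-channel autofluorescence (Ex/Em 405/460 nm, triamterene-equivalent) was measured after 1 hr compound exposure at 37 C, 5% CO2. Cells were HepG2, plated overnight at 37 C in MEM plus 10% FBS.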

[14] = qHTS assay for small molecules that induce genotoxicity in human embryonic kidney cells expressing luciferase-tagged ATAD5 (AID 651632); note: nearly all actives have a fitted effect of over 15% in size
In short: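 HEK293T cells carrying luciferase-tagged ATAD5 were given compound or DMSO vehicle and incubated 16 hr at 37C, 5% CO2. Luciferase activity was read after 30 min at room temperature with Amplite; a rise signals genotoxic stress.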

[15] = qHTS assay for small molecule agonists of the p53 signaling pathway - cell viability (AID 651633; calls by dose curve; note: series mostly up to about 83 µM; nearly all actives have a fitted effect of over 30% in size)
In short: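 Viability counter-read: CellTiter-Glo luminescence (30 min, room temperature) in the same p53RE-bla plates. These plates had been exposed to compounds for 16 h at 37 C.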

[16] = qHTS assay for small molecule disruptors of the mitochondrial membrane potential (AID 720635); note: potency is the fitted concentration of half-maximal effect
In short: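 Mitochondrial membrane potential tracked with Mito-MPS dye, red aggregates (ex 540/em 590 nm) against green monomers (ex 490/em 535 nm). Compound treatment 1 hr at 37C, dye 30 min in HepG2.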

[17] = qHTS assay to test for compound auto fluorescence at 535 nm (green) in HepG2 cells (AID 720675)
[18] = qHTS assay to test for compound auto fluorescence at 460 nm (blue) in HepG2 cell free culture (AID 720685)
In short: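 Compound (23 nL) or DMSO pinned into cell-free MEM with 10% FBS; blue fluorescence read at 405/460 nm excitation/emission, expressed as auto-fluorescence equivalency to triamterene.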

[19] = target: Glucocorticoid receptor (Homo sapiens) (UniProt P04150); test: qHTS assay to identify small molecule agonists of the glucocorticoid receptor (GR) signaling pathway (AID 720691; active = well fitted activation curve with a large enough effect in the signal ratio in the repeat runs, not every such curve was filed as active; the % refers to the signal ratio)
Sequence of Glucocorticoid receptor (Homo sapiens) (P04150 whole entry, looked up): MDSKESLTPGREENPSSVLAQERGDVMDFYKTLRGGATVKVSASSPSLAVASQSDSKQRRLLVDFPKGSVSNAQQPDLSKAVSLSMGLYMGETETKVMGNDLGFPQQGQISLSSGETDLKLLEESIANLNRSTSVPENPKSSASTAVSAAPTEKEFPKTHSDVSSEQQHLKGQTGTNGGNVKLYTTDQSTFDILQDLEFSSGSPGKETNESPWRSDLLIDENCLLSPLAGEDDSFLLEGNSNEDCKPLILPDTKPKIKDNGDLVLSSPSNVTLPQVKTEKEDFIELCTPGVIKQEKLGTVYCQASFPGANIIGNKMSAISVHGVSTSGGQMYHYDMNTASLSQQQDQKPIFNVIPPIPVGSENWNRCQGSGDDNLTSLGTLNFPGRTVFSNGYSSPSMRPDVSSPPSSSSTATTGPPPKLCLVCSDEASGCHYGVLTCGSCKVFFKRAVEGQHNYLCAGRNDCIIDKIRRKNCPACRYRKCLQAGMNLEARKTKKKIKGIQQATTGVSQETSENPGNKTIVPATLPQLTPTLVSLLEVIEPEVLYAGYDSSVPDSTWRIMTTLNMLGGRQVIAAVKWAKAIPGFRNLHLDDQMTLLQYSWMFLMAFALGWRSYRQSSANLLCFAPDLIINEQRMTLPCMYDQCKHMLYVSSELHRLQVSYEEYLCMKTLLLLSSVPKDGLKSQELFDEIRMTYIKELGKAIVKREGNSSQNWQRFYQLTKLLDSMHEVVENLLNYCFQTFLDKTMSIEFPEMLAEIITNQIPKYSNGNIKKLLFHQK
In short: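 GR-bla HeLa cells carrying a GRE-driven beta-lactamase reporter, exposed to compounds for 18 h at 37 C. Reporter activation read as fluorescence after 2 h with LiveBLAzer B/G FRET substrate at room temperature.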

[20] = target: Glucocorticoid receptor (Homo sapiens) (UniProt P04150); test: qHTS assay to identify small molecule antagonists of the glucocorticoid receptor (GR) signaling pathway (AID 720692; active = well fitted inhibition curve with a large enough effect in the signal ratio in the repeat runs, not every such curve was filed as active; the % refers to the signal ratio)
In short: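 GR-bla HeLa cells carrying a GRE-driven beta-lactamase reporter received compound after 4 h plating, then dexamethasone (5 nM final). After 18 h at 37C, the FRET substrate was loaded for 2 h at room temperature and fluorescence read.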
% is set by controls: 0 for no effect and ±100 for the full control effect.

O=C(O)COC(=O)Cc1ccccc1Nc1c(Cl)cccc1Cl
inactive: Potency [1] | Potency [2] | Potency [3] | fluorescence, relative to Rose Bengal [4] 0.242% [at 18.6 µM] | fluorescence, % of triamterene [5] 0.0454% [at 18.6 µM] | fluorescence, % of fluorescent control [6] -0.0045% [at 18.6 µM] | fluorescence, % of fluorescein [7] 0.0784% [at 18.6 µM] | fluorescence, % of fluorescent control [8] 0.0686% [at 18.6 µM] | activity change [9] 0.0139% [at 18.6 µM] | fluorescence, % of fluorescent control [10] -0.172% [at 18.6 µM] | fluorescence, % of Rose Bengal [11] -0.0238% [at 18.6 µM] | fluorescence, % of fluorescein control [12] 0.0255% [at 18.6 µM] | fluorescence, % of fluorescent control [13] 0.0219% [at 18.6 µM]

CCN1CCC[C@H]1CNC(=O)c1c(OC)ccc(Br)c1OC
inactive: Potency [14] | Potency [15] | Potency [2] | Potency [3] | Potency [16] | outcome [4] | outcome [17] | Potency [5] | outcome [6] | Potency [8] | outcome [9] | outcome [10] | outcome [11] | Potency [18] | outcome [12] | Potency [13]

Cc1ccc2c(ccc3ccccc32)c1
inactive: Potency [1] | Potency [15] | Potency [2] | outcome [4] | outcome [17] | Potency [5] | outcome [6] | outcome [7] | Potency [8] | outcome [9] | outcome [10] | outcome [11] | Potency [18] | outcome [12] | Potency [13]

CCCCCCCCCC=O
inactive: Potency [1] | Potency [2] | Potency [3] | outcome [4] | outcome [17] | Potency [5] | outcome [6] | outcome [7] | Potency [8] | outcome [9] | outcome [10] | outcome [11] | outcome [12] | Potency [19]

O=C(O)Cc1sc(-c2ccccc2)nc1-c1ccc(Cl)cc1
active: Potency [16] 24.8 µM and 23.7 µM and 26.6 µM
inactive: Potency [1] | Potency [2] | Potency [3] | outcome [4] | outcome [17] | Potency [5] | outcome [6] | outcome [7] | outcome [9] | outcome [10] | outcome [11] | Potency [18] | outcome [12] | Potency [13] | Potency [19] | Potency [20]

CCN(CC)CCOc1ccc2c(c1)C(=O)c1cc(OCCN(CC)CC)ccc1-2
inactive: Potency [14] | Potency [15] | Potency [2] | Potency [3] | Potency [16] | outcome [4] | Potency [5] | outcome [6] | outcome [7] | Potency [8] | outcome [9] | outcome [10] | outcome [11] | outcome [12] | Potency [19]

O=C(O)Cn1c(C(=O)Nc2nc(-c3ccccc3Cl)cs2)cc2ccccc21
inactive: Potency [14] | Potency [15] | Potency [2] | Potency [3] | outcome [4] | outcome [17] | Potency [5] | outcome [6] | outcome [7] | Potency [8] | outcome [9] | outcome [10] | outcome [11] | Potency [18] | outcome [12] | Potency [19] | Potency [20]

CC(C)CCCCCCOC(=O)c1ccc(C(=O)OCCCCCCC(C)C)c(C(=O)OCCCCCCC(C)C)c1
inactive: Potency [14] | Potency [15] | Potency [2] | Potency [3] | Potency [16] | outcome [4] | outcome [17] | Potency [5] | outcome [6] | Potency [8] | outcome [9] | outcome [10] | outcome [11] | Potency [18] | outcome [12]

C=CC(C)(CCC=C(C)C)OC(=O)c1ccccc1 (stereo not drawn)
inactive: Potency [1] | Potency [2] | Potency [3] | outcome [4] | outcome [17] | Potency [5] | outcome [6] | outcome [7] | Potency [8] | outcome [9] | outcome [10] | outcome [11] | outcome [12] | Potency [19] | Potency [20]

ClC(Cl)(Cl)c1ccc(C(Cl)(Cl)Cl)cc1
inactive: Potency [14] | Potency [15] | Potency [2] | Potency [3] | outcome [4] | outcome [17] | Potency [5] | outcome [6] | outcome [7] | Potency [8] | outcome [9] | outcome [10] | outcome [11] | outcome [12] | Potency [13] | Potency [19] | Potency [20]
active: Potency [16] 13.5 µM

CC(C)(C)c1ccc(OCC2CO2)cc1 (stereo not drawn)
inactive: Potency [14] | Potency [15] | Potency [2] | Potency [3] | Potency [16] | outcome [4] | outcome [17] | Potency [5] | outcome [6] | outcome [7] | Potency [8] | outcome [9] | outcome [10] | outcome [11] | Potency [18] | Potency [13] | Potency [19]

O=c1[nH]cnc2ccccc12
inactive: Potency [1] | Potency [15] | Potency [3] | outcome [4] | outcome [17] | Potency [5] | outcome [6] | outcome [7] | Potency [8] | outcome [9] | outcome [10] | outcome [11] | outcome [12] | Potency [13] | Potency [19] | Potency [20]

Oc1ccc2c(c1)OCO2
inactive: Potency [1] | Potency [15] | Potency [3] | Potency [16] | outcome [4] | outcome [17] | Potency [5] | outcome [6] | Potency [8] | outcome [9] | outcome [10] | outcome [11] | outcome [12] | Potency [13] | Potency [19]

NCCCOCCOCCOCCCN
inactive: Potency [1] | Potency [2] | Potency [3] | Potency [16] | outcome [4] | outcome [17] | Potency [5] | outcome [6] | outcome [7] | Potency [8] | outcome [9] | outcome [10] | outcome [11] | outcome [12] | Potency [13] | Potency [19] | Potency [20]

C=C(C)C(=O)OCCOc1ccccc1
inactive: Potency [14] | Potency [15] | Potency [2] | Potency [3] | outcome [4] | outcome [17] | Potency [5] | outcome [6] | outcome [7] | Potency [8] | outcome [9] | outcome [10] | outcome [11] | Potency [18] | outcome [12] | Potency [13] | Potency [19] | Potency [20]
